In PubChem BioAssay (NCATS):
Results filed as inconclusive are left out. Values without a mark were called inactive. Activity calls are given as the source filed them. Calls come from the whole dose curve; as a rule, active = well fitted inhibition curve with a large enough effect; inconclusive = small, poorly fitted or top-dose-only effect; inactive = flat fitted curve, though single readings scatter.

Each compound was assayed on CP215 (assay: qHTS profiling for inhibitors of Plasmodium falciparum proliferation (AID 504749; note: nearly all actives have a fitted effect of over 60% in size;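 for activity, negative = inhibition: 0% = DMSO vehicle and full inhibition = artemisinin control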)). Settings: P. falciparum in erythrocytes, SYBR Green DNA, 72 h; series mostly up to 28.7 µM; activity, negative = inhibition: at the top concentration.
Summary of the method: (§1)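 Infected RBCs, 0.3% parasitemia/2.5% Hct final; cpd 72 h, 37 C, 5% CO2; lysis buffer with saponin/triton/SYBR Green I, o/n RT dark; FI 485/535; norm. to artemisinin (0.29 uM) and DMSO.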
Potency is the fitted concentration of half-maximal effect.

Question: With O=C1c2cccc(O)c2C(=O)c2c(O)cccc21 as the compound, how does the “activity, negative = inhibition” value read?
Answer: 6.68%

Question: With O=C1c2ccccc2S(=O)(=O)N1CCCCN1CCN(c2ncccn2)CC1 as the compound, how does the “activity, negative = inhibition” value read?
Answer: -2.37%

Question: For OCC(O)CS (stereo not drawn), which “activity, negative = inhibition” value is on record?
Answer: 3.49%

Question: With Cc1cc(-n2nc3ccc(Cl)cc3n2)c(O)c(C(C)(C)C)c1 as the compound, how does the “activity, negative = inhibition” value read?
Answer: -0.176%

Question: Which “activity, negative = inhibition” value does the source give for Nc1ncnc(Nc2ccccc2)n1 here?
Answer: -8.59%

Question: CC(=O)OC[C@H]1O[C@@](COC(C)=O)(O[C@H]2O[C@H](COC(C)=O)[C@@H](OC(C)=O)[C@H](OC(C)=O)[C@H]2OC(C)=O)[C@@H](OC(C)=O)[C@@H]1OC(C)=O was tested. Which “activity, negative = inhibition” value did it give?
Answer: -7.01%

Question: O=C(c1ccccc1)C(O)c1ccccc1 (stereo not drawn) was tested. Which “activity, negative = inhibition” value did it give?
Answer: -9.81%

Question: With CC(C)=CCC/C(C)=C/CO as the compound, how does the “activity, negative = inhibition” value read?
Answer: -1.49%

Question: With NCc1ccc(S(N)(=O)=O)cc1 as the compound, how does the “activity, negative = inhibition” value read?
Answer: 2.61% [at 12.8 µM]

Question: For O=C1CC[C@@H](C(=O)O)N1, which “activity, negative = inhibition” value is on record?
Answer: 1.05%

Question: How did the “activity, negative = inhibition” value turn out when CCCCCCCCCCC(CO)CCCCCCCC (stereo not drawn) was run?
Answer: 7.75%

Question: How did the “activity, negative = inhibition” value turn out when CCCCCCCC(=O)OCC(COC(=O)CCCCCCC)OC(=O)CCCCCCC was run?
Answer: 10.6%

Question: With CCCCCC(C)N (stereo not drawn) as the compound, how does the “activity, negative = inhibition” value read?
Answer: -0.401%

Question: With CC(=O)N[C@@H](Cc1ccc(O)cc1)C(=O)O as the compound, how does the “activity, negative = inhibition” value read?
Answer: 11.5%

Question: CC(=O)Oc1cccc(O)c1 was tested. Which “activity, negative = inhibition” value did it give?
Answer: -0.392%

Question: Cc1c(I)c(=O)n(-c2ccccc2)n1C was tested. Which “activity, negative = inhibition” value did it give?
Answer: 16.5%

Question: How did the “activity, negative = inhibition” value turn out when CN(C(=O)c1c(O)c2ccccc2n(C)c1=O)c1ccccc1 was run?
Answer: -0.261%

Question: Which “activity, negative = inhibition” value does the source give for C[C@H]1COc2c(C3(N)CC3)c(F)cc3c(=O)c(C(=O)O)cn1c23 here?
Answer: -3.45%

Question: With CC(=O)SC[C@@H](Cc1ccccc1)C(=O)NCC(=O)OCc1ccccc1 as the compound, how does the “activity, negative = inhibition” value read?
Answer: -15.2% [at 12.8 µM]

Question: For Cc1[nH]c(C)c(Cl)c(=O)c1Cl, which “activity, negative = inhibition” value is on record?
Answer: -8.89%

Question: For O=C(O)CCCCC1CCSS1 (stereo not drawn), which “activity, negative = inhibition” value is on record?
Answer: 20.9%

Question: For CCN1CC(CCN2CCOCC2)C(c2ccccc2)(c2ccccc2)C1=O (stereo not drawn), which “activity, negative = inhibition” value is on record?
Answer: -5.86%

Question: With Cc1cc(C)c(NC(=O)CN(CC(=O)O)CC(=O)O)c(C)c1Br as the compound, how does the “activity, negative = inhibition” value read?
Answer: -1.74%

Question: CN(C/C=C/C#CC(C)(C)C)Cc1cccc2ccccc12 was tested. Which “activity, negative = inhibition” value did it give?
Answer: 9.6%

These compounds were tested on CP217 in the same assay as above. Settings: P. falciparum in erythrocytes, SYBR Green DNA, 72 h; series mostly up to 28.7 µM; activity, negative = inhibition: at the top concentration.
Summary of the method: as §1

Question: O=C1c2cccc(O)c2C(=O)c2c(O)cccc21 was tested. Which “activity, negative = inhibition” value did it give?
Answer: 0.197%

Question: With COc1nccnc1NS(=O)(=O)c1ccc(N)cc1 as the compound, how does the “activity, negative = inhibition” value read?
Answer: -0.82%

Question: With O=C1c2ccccc2S(=O)(=O)N1CCCCN1CCN(c2ncccn2)CC1 as the compound, how does the “activity, negative = inhibition” value read?
Answer: -2.41%

Question: How did the “activity, negative = inhibition” value turn out when OCC(O)CS (stereo not drawn) was run?
Answer: 20.8%

Question: How did the “activity, negative = inhibition” value turn out when CC(CN(C)C)C(C)(O)Cc1ccc(Cl)cc1 (stereo not drawn) was run?
Answer: -25.2%

Question: Which “activity, negative = inhibition” value does the source give for Nc1ncnc(Nc2ccccc2)n1 here?
Answer: -27.5%

Question: For NC(=O)CCCCC1CCSS1 (stereo not drawn), which “activity, negative = inhibition” value is on record?
Answer: -10.6%

Question: With O=C(c1ccccc1)C(O)c1ccccc1 (stereo not drawn) as the compound, how does the “activity, negative = inhibition” value read?
Answer: -22.5%

Question: For CC(C)=CCC/C(C)=C/CO, which “activity, negative = inhibition” value is on record?
Answer: -1.42%

Question: Which “activity, negative = inhibition” value does the source give for CCOC(=O)[C@H](CCc1ccccc1)N[C@@H](C)C(=O)N1CCC[C@H]1C(=O)O here?
Answer: 4.09%

Question: For NCc1ccc(S(N)(=O)=O)cc1, which “activity, negative = inhibition” value is on record?
Answer: -9.32% [at 12.8 µM]

Question: How did the “activity, negative = inhibition” value turn out when O=C1CC[C@@H](C(=O)O)N1 was run?
Answer: -0.0643%

Question: With Cc1c(NC(=O)c2cccnc2)c(=O)n(-c2ccccc2)n1C as the compound, how does the “activity, negative = inhibition” value read?
Answer: -2.17% [at 12.8 µM]

Question: For CCCCCCCCCCC(CO)CCCCCCCC (stereo not drawn), which “activity, negative = inhibition” value is on record?
Answer: -4.31%

Question: CCCCCCCC(=O)OCC(COC(=O)CCCCCCC)OC(=O)CCCCCCC was tested. Which “activity, negative = inhibition” value did it give?
Answer: 9.39%

Question: For CC(=O)N[C@@H](Cc1ccc(O)cc1)C(=O)O, which “activity, negative = inhibition” value is on record?
Answer: -6.88%

Question: Which “activity, negative = inhibition” value does the source give for CC(=O)Oc1cccc(O)c1 here?
Answer: 11.1%

Question: With Cc1onc(-c2ccccc2)c1-c1ccc(S(N)(=O)=O)cc1 as the compound, how does the “activity, negative = inhibition” value read?
Answer: 6.9%

Question: How did the “activity, negative = inhibition” value turn out when Cc1c(I)c(=O)n(-c2ccccc2)n1C was run?
Answer: -1.48%

Question: Which “activity, negative = inhibition” value does the source give for CN(C(=O)c1c(O)c2ccccc2n(C)c1=O)c1ccccc1 here?
Answer: 2.03%

Question: How did the “activity, negative = inhibition” value turn out when C[C@H]1COc2c(C3(N)CC3)c(F)cc3c(=O)c(C(=O)O)cn1c23 was run?
Answer: -16%

Question: CC(=O)SC[C@@H](Cc1ccccc1)C(=O)NCC(=O)OCc1ccccc1 was tested. Which “activity, negative = inhibition” value did it give?
Answer: -6.84% [at 12.8 µM]

Question: How did the “activity, negative = inhibition” value turn out when Cc1[nH]c(C)c(Cl)c(=O)c1Cl was run?
Answer: -29.9%

Question: O=C(O)CCCCC1CCSS1 (stereo not drawn) was tested. Which “activity, negative = inhibition” value did it give?
Answer: 0.577%

Question: CCN1CC(CCN2CCOCC2)C(c2ccccc2)(c2ccccc2)C1=O (stereo not drawn) was tested. Which “activity, negative = inhibition” value did it give?
Answer: -26.9%

Question: With CN(C/C=C/C#CC(C)(C)C)Cc1cccc2ccccc12 as the compound, how does the “activity, negative = inhibition” value read?
Answer: -5.99%

What follows are compounds tested on CP237 in the same assay as above. Settings: P. falciparum in erythrocytes, SYBR Green DNA, 72 h; series mostly up to 28.7 µM; activity, negative = inhibition: at the top concentration.
Summary of the method: as §1

Question: O=C1c2cccc(O)c2C(=O)c2c(O)cccc21 was tested. Which “activity, negative = inhibition” value did it give?
Answer: -4.95%

Question: With COc1nccnc1NS(=O)(=O)c1ccc(N)cc1 as the compound, how does the “activity, negative = inhibition” value read?
Answer: -0.742%

Question: O=C1c2ccccc2S(=O)(=O)N1CCCCN1CCN(c2ncccn2)CC1 was tested. Which “activity, negative = inhibition” value did it give?
Answer: -22.1%

Question: How did the “activity, negative = inhibition” value turn out when OCC(O)CS (stereo not drawn) was run?
Answer: -3.37%

Question: How did the Potency turn out when CC(CN(C)C)C(C)(O)Cc1ccc(Cl)cc1 (stereo not drawn) was run?
Answer: 2.51 µM (active)

Question: Cc1cc(-n2nc3ccc(Cl)cc3n2)c(O)c(C(C)(C)C)c1 was tested. Which “activity, negative = inhibition” value did it give?
Answer: -9.28%

Question: How did the “activity, negative = inhibition” value turn out when Nc1ncnc(Nc2ccccc2)n1 was run?
Answer: -17.7%

Question: Which “activity, negative = inhibition” value does the source give for CC(=O)OC[C@H]1O[C@@](COC(C)=O)(O[C@H]2O[C@H](COC(C)=O)[C@@H](OC(C)=O)[C@H](OC(C)=O)[C@H]2OC(C)=O)[C@@H](OC(C)=O)[C@@H]1OC(C)=O here?
Answer: 0.112%

Question: With O=C(c1ccccc1)C(O)c1ccccc1 (stereo not drawn) as the compound, how does the “activity, negative = inhibition” value read?
Answer: -11.9%

Question: CC(C)=CCC/C(C)=C/CO was tested. Which “activity, negative = inhibition” value did it give?
Answer: 5.24%

Question: CCOC(=O)[C@H](CCc1ccccc1)N[C@@H](C)C(=O)N1CCC[C@H]1C(=O)O was tested. Which “activity, negative = inhibition” value did it give?
Answer: 6.91%

Question: Which “activity, negative = inhibition” value does the source give for NCc1ccc(S(N)(=O)=O)cc1 here?
Answer: 1.22% [at 12.8 µM]

Question: With Cc1cc(OI)c(C(C)C)cc1-c1cc(C(C)C)c(OI)cc1C as the compound, how does the “activity, negative = inhibition” value read?
Answer: -14.7%

Question: O=C1CC[C@@H](C(=O)O)N1 was tested. Which “activity, negative = inhibition” value did it give?
Answer: 13%

Question: How did the “activity, negative = inhibition” value turn out when Cc1c(NC(=O)c2cccnc2)c(=O)n(-c2ccccc2)n1C was run?
Answer: 3.84% [at 12.8 µM]

Question: CCCCCCCCCCC(CO)CCCCCCCC (stereo not drawn) was tested. Which “activity, negative = inhibition” value did it give?
Answer: -3.49%

Question: O=C1c2ccccc2C(=O)C1c1ccc(Br)cc1 was tested. Which “activity, negative = inhibition” value did it give?
Answer: -3.61%

Question: Which “activity, negative = inhibition” value does the source give for CCCCCCCC(=O)OCC(COC(=O)CCCCCCC)OC(=O)CCCCCCC here?
Answer: -3.25%

Question: With CC(=O)N[C@@H](Cc1ccc(O)cc1)C(=O)O as the compound, how does the “activity, negative = inhibition” value read?
Answer: 3.23%

Question: With CC(=O)Oc1cccc(O)c1 as the compound, how does the “activity, negative = inhibition” value read?
Answer: 1.57%

Question: How did the “activity, negative = inhibition” value turn out when Cc1onc(-c2ccccc2)c1-c1ccc(S(N)(=O)=O)cc1 was run?
Answer: 7.13%

Question: With Cc1c(I)c(=O)n(-c2ccccc2)n1C as the compound, how does the “activity, negative = inhibition” value read?
Answer: 0.79%

Question: With CN(C(=O)c1c(O)c2ccccc2n(C)c1=O)c1ccccc1 as the compound, how does the “activity, negative = inhibition” value read?
Answer: 7.71%

Question: How did the “activity, negative = inhibition” value turn out when C[C@H]1COc2c(C3(N)CC3)c(F)cc3c(=O)c(C(=O)O)cn1c23 was run?
Answer: -1.01%

Question: With CC(=O)SC[C@@H](Cc1ccccc1)C(=O)NCC(=O)OCc1ccccc1 as the compound, how does the “activity, negative = inhibition” value read?
Answer: -0.384% [at 12.8 µM]

Question: For Cc1[nH]c(C)c(Cl)c(=O)c1Cl, which Potency is on record?
Answer: 8.91 µM (active)

Question: Which “activity, negative = inhibition” value does the source give for O=C(O)CCCCC1CCSS1 (stereo not drawn) here?
Answer: 0.399%

Question: For Cc1cc(C)c(NC(=O)CN(CC(=O)O)CC(=O)O)c(C)c1Br, which “activity, negative = inhibition” value is on record?
Answer: -0.882%
